The source of these data is the supplement of paper PMC6411743.

± gives the standard deviation of the averaged measurements. The full data set covers some 6,500 targets. This sample favours those with the largest changes.

Chain of UniProt O95470 (O95470 whole entry): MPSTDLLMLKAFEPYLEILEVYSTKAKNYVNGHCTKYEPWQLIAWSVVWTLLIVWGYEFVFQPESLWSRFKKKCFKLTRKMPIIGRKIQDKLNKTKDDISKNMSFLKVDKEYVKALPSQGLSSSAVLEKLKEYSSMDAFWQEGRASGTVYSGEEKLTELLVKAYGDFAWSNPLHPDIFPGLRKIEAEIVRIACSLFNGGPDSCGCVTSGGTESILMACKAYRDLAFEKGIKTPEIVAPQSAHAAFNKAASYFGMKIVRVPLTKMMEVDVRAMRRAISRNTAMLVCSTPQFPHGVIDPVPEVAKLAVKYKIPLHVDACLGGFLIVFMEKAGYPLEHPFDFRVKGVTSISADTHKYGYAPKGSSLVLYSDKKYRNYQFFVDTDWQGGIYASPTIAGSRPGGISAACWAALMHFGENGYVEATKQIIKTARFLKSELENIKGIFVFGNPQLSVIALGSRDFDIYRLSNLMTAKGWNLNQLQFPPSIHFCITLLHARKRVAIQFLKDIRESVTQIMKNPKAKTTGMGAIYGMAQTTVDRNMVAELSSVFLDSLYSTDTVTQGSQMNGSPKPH
Chain of UniProt P38935 (P38935 whole entry): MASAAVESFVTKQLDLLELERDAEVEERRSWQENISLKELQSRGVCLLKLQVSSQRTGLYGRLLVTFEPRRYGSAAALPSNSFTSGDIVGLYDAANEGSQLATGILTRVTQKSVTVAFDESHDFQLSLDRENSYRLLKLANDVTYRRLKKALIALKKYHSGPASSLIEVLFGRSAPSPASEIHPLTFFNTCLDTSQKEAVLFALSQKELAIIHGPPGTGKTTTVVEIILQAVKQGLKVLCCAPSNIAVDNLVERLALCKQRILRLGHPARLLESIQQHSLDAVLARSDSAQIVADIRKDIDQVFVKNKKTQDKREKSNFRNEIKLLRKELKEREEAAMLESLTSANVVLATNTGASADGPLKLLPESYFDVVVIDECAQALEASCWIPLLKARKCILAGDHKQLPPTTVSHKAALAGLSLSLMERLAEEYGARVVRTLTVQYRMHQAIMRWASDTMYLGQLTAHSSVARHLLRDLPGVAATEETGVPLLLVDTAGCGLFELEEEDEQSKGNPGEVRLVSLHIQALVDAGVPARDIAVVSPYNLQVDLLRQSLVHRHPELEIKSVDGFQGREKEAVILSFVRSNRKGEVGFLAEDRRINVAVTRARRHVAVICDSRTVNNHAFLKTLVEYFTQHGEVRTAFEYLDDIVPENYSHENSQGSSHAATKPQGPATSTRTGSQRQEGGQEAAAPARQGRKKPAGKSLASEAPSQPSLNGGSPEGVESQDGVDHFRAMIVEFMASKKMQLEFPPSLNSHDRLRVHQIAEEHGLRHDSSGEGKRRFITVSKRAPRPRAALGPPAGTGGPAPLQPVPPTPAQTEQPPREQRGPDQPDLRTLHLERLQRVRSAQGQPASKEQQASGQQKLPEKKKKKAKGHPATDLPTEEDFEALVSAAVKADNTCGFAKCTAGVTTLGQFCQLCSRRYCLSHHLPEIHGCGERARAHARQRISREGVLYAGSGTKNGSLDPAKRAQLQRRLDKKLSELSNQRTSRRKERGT
Chain of UniProt P14550 (P14550 whole entry): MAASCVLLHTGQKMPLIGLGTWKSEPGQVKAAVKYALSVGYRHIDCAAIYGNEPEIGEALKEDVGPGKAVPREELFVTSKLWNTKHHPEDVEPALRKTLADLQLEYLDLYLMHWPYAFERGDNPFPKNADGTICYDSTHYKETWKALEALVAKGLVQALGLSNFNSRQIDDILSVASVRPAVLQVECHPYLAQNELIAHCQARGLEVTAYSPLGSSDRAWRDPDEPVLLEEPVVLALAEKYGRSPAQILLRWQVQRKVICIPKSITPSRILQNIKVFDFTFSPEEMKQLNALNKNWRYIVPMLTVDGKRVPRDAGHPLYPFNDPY
Chain of UniProt O75718 (O75718 whole entry): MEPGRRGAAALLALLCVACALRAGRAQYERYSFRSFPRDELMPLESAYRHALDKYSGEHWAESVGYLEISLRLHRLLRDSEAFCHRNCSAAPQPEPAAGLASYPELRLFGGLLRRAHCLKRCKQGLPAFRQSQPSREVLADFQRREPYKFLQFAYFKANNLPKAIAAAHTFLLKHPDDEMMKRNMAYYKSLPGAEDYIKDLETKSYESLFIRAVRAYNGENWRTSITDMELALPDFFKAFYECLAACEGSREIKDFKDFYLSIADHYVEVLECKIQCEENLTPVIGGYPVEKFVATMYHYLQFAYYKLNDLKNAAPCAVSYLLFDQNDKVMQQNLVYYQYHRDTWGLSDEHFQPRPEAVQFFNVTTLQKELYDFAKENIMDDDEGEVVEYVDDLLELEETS
Chain of UniProt Q01826 (Q01826 whole entry): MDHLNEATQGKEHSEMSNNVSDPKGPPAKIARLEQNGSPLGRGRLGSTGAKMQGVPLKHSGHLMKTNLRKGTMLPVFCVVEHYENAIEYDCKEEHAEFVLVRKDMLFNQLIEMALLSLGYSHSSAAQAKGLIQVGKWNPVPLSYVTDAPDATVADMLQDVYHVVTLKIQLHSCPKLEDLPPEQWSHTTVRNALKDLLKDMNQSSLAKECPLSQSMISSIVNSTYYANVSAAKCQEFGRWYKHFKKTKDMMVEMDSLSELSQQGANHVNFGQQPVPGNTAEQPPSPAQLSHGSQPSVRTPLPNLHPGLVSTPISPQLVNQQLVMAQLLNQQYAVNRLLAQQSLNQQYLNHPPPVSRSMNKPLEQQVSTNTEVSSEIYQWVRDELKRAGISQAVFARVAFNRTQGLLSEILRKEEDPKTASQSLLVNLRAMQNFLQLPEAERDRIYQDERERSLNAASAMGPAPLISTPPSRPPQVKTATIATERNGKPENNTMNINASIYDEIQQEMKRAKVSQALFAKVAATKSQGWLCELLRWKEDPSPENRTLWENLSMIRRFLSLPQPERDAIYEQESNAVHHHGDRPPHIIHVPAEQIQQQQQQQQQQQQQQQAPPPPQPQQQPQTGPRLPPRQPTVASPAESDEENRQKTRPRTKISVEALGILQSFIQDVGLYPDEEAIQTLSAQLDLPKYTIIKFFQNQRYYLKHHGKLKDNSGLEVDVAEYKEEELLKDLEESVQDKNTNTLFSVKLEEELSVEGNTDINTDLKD
Chain of UniProt O95757 (O95757 whole entry): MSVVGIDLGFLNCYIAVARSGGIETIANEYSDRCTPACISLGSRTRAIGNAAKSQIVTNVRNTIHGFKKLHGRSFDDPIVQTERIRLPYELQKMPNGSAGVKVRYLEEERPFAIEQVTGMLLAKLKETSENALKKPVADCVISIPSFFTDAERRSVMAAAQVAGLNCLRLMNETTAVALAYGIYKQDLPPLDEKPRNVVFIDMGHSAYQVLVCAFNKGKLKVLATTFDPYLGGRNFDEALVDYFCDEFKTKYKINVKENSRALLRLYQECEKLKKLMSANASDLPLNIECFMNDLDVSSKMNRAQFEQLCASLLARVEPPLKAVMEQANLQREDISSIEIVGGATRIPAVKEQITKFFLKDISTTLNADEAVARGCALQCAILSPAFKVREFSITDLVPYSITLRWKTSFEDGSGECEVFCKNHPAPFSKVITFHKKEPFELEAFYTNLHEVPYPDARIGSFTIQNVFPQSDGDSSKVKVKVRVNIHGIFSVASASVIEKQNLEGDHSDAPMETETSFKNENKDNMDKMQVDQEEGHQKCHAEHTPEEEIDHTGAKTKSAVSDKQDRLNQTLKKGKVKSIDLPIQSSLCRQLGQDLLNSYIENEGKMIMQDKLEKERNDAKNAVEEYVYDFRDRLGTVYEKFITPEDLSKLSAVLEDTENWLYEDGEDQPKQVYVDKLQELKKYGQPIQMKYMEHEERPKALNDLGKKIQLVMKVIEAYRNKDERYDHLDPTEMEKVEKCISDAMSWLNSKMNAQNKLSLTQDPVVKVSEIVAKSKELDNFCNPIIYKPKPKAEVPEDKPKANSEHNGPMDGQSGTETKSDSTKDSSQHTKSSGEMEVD
Chain of UniProt P67870 (P67870 whole entry, one chain of several): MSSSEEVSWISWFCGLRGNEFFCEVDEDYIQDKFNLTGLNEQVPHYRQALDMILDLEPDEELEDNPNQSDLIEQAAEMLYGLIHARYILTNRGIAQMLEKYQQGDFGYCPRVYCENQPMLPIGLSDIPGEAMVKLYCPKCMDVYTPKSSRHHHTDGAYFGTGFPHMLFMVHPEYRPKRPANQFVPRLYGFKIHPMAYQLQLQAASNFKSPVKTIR
Chain of UniProt Q00534 (Q00534 whole entry): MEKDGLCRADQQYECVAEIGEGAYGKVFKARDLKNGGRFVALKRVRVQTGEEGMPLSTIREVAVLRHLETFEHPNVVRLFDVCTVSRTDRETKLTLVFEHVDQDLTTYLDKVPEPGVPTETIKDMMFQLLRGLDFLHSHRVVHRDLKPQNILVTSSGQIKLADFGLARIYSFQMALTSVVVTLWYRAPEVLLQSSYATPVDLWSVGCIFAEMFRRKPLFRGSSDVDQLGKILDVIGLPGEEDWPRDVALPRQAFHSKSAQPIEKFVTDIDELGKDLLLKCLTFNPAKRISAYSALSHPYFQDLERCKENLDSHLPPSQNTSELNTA
Chain of UniProt P19397 (P19397 whole entry): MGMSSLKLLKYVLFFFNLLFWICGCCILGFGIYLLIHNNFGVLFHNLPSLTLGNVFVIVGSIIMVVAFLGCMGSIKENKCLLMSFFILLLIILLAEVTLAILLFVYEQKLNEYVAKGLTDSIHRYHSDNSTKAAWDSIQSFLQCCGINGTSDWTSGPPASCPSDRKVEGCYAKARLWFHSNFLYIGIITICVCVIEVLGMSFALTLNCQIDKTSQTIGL
Chain of UniProt O95639 (O95639 whole entry): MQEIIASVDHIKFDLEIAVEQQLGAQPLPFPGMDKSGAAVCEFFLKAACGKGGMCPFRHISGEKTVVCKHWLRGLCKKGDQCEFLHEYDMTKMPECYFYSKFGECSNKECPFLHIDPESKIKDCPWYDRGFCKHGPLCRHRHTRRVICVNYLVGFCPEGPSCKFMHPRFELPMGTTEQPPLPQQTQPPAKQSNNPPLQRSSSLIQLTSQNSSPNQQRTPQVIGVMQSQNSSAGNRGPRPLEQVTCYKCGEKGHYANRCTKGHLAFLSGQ

Compound in one assay: Nc1ncnc2c1ncn2[C@@H]1O[C@H](COP(=O)(O)OP(=O)(O)OP(=O)(O)O)[C@@H](O)[C@H]1O [adenosine triphosphate]
Put plainly: NP40-soluble protein abundance relative to vehicle (solubility fold change) (ratio); higher = more soluble protein in presence of ATP. The settings on record: concentration: 6mM. Put shortly: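 Each value is a fold change relative to the detergent-processed vehicle, calculated per replicate from vsn-normalised intensities. Jurkat crude lysate received eight concentrations (0.1 to 10 mM) for 10 min at room temperature and 3 min at 37 °C, then was solubilised in 0.8% NP40 with benzonase (60 min, 4 °C). The ultracentrifuged supernatant was TMT-labelled and run by LC-MS/MS in three independent experiments.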
For the target FXR2 (UniProt P51116), the NP40-soluble protein abundance is 2.24 ± 0.27.
In the case of UROS (UniProt P10746), the NP40-soluble protein abundance turned out to be 0.968 ± 0.038.
Same read-out and setting: in the case of IDH1 (UniProt O75874) it was 0.94 ± 0.081; in that of GSTM2 (UniProt P28161), 0.889 ± 0.035; in that of EIF2S1 (UniProt P05198), 1.04 ± 0.07.
On the same count and under the same terms, the figure for HSP90AB1 (UniProt P08238) is 0.928 ± 0.069.
Same read-out and setting: the figure for UniProt P62253 is 1.01 ± 0.11.
In the case of CDKN1B (UniProt P46527), the NP40-soluble protein abundance is 1.09 ± 0.077.
As to CRTAP (UniProt O75718), the NP40-soluble protein abundance was 1.19 ± 0.034.
As to PRIM2 (UniProt P49643), the NP40-soluble protein abundance is 1 ± 0.034.
With UniProt O95639|O95639-2|O95639-3, the NP40-soluble protein abundance was 1.64 ± 0.1.
As for ATF1 (UniProt P18846), the NP40-soluble protein abundance was determined as 0.999 ± 0.054.
On to SGPL1 (UniProt O95470), for which the NP40-soluble protein abundance stood at 0.965 ± 0.094.
Same read-out and setting: in the case of UniProt Q02078-2|Q02078-6 it was 0.926 ± 0.036.
TOP1 (UniProt P11387): the NP40-soluble protein abundance turned out to be 1.42 ± 0.035.
IGHMBP2 (UniProt P38935): the NP40-soluble protein abundance amounted to 2.01 ± 0.13.
On to CDK6 (UniProt Q00534), for which the NP40-soluble protein abundance is 0.955 ± 0.058.
For the target “UniProt P11388|P11388-2|P11388-3|P11388-4”, the NP40-soluble protein abundance is 1.76 ± 0.074.
Still for that read-out and setting: in the case of HSPA4L (UniProt O95757) it was 0.987 ± 0.018; in that of SOAT1 (UniProt P35610), 0.97 ± 0.029; in that of HMGN1 (UniProt P05114), 1.88 ± 0.89.
Still for that read-out and setting: the figure for UniProt Q01826|Q01826-2 is 0.96 ± 0.031; for UniProt P67870|Q5SRQ6 it is 1.05 ± 0.067.
Same read-out and setting: the figure for TPMT (UniProt P51580) is 0.954 ± 0.12; for C1QBP (UniProt Q07021) it is 0.585 ± 0.18; for CD53 (UniProt P19397) it is 0.832 ± 0.049.
As to “UniProt P18583|P18583-5|P18583-7|P18583-9”, the NP40-soluble protein abundance was determined as 1.49 ± 0.14.
Still for that read-out and setting: in the case of AKR1A1 (UniProt P14550) it was 0.959 ± 0.086; in that of JAK1 (UniProt P23458), 1.16 ± 0.043; in that of CDKN2D (UniProt P55273), 0.953 ± 0.019.
For FBL (UniProt P22087), the NP40-soluble protein abundance was found to be 1.544 ± 0.0074.

The same assay, now with this note: concentration: 8mM.
For FXR2 (UniProt P51116), the NP40-soluble protein abundance is 2.26 ± 0.3.
The same measure, in the same setting: in the case of UROS (UniProt P10746) it was 0.95 ± 0.059; in that of IDH1 (UniProt O75874), 0.957 ± 0.04.
On the same count and under the same terms, in the case of GSTM2 (UniProt P28161) it was 0.911 ± 0.058; in that of EIF2S1 (UniProt P05198), 1.06 ± 0.053; in that of HSP90AB1 (UniProt P08238), 0.953 ± 0.022.
The same measure, in the same setting: the figure for UniProt P62253 is 1.03 ± 0.097; for CDKN1B (UniProt P46527) it is 0.919 ± 0.071.
For the target CRTAP (UniProt O75718), the NP40-soluble protein abundance turned out to be 1.19 ± 0.033.
Still for that read-out and setting: in the case of PRIM2 (UniProt P49643) it was 1.02 ± 0.028; in that of UniProt O95639|O95639-2|O95639-3, 1.7 ± 0.039; in that of ATF1 (UniProt P18846), 0.97 ± 0.074.
On the same count and under the same terms, the figure for SGPL1 (UniProt O95470) is 1.07 ± 0.079; for UniProt Q02078-2|Q02078-6 it is 0.907 ± 0.032.
Take TOP1 (UniProt P11387): the NP40-soluble protein abundance amounted to 1.599 ± 0.0062.
With IGHMBP2 (UniProt P38935), the NP40-soluble protein abundance was determined as 2.19 ± 0.2.
Still for that read-out and setting: in the case of CDK6 (UniProt Q00534) it was 0.966 ± 0.041.
Regarding “UniProt P11388|P11388-2|P11388-3|P11388-4”, the NP40-soluble protein abundance amounted to 1.99 ± 0.11.
In the case of HSPA4L (UniProt O95757), the NP40-soluble protein abundance worked out at 0.937 ± 0.036.
On the same count and under the same terms, in the case of SOAT1 (UniProt P35610) it was 1.03 ± 0.019; in that of HMGN1 (UniProt P05114), 1.67 ± 0.38.
Still for that read-out and setting: in the case of UniProt Q01826|Q01826-2 it was 0.928 ± 0.02; in that of UniProt P67870|Q5SRQ6, 1.07 ± 0.019.
Consider TPMT (UniProt P51580), for which the NP40-soluble protein abundance amounted to 0.992 ± 0.057.
For C1QBP (UniProt Q07021), the NP40-soluble protein abundance turned out to be 1.19 ± 0.24.
Same read-out and setting: the figure for CD53 (UniProt P19397) is 0.823 ± 0.07.
On the same count and under the same terms, in the case of “UniProt P18583|P18583-5|P18583-7|P18583-9” it was 1.45 ± 0.095.
Turning to AKR1A1 (UniProt P14550), the NP40-soluble protein abundance worked out at 0.986 ± 0.059.
As to JAK1 (UniProt P23458), the NP40-soluble protein abundance turned out to be 1.27 ± 0.047.
Still for that read-out and setting: the figure for CDKN2D (UniProt P55273) is 0.951 ± 0.024.
On the same count and under the same terms, in the case of FBL (UniProt P22087) it was 1.93 ± 0.025.

The same assay, now with this note: concentration: 10mM.
Take FXR2 (UniProt P51116): the NP40-soluble protein abundance is 2.33 ± 0.26.
On to UROS (UniProt P10746), for which the NP40-soluble protein abundance stood at 0.927 ± 0.054.
Regarding IDH1 (UniProt O75874), the NP40-soluble protein abundance was determined as 0.949 ± 0.027.
Same read-out and setting: the figure for GSTM2 (UniProt P28161) is 0.861 ± 0.056; for EIF2S1 (UniProt P05198) it is 1.05 ± 0.051; for HSP90AB1 (UniProt P08238) it is 0.964 ± 0.064.
With UniProt P62253, the NP40-soluble protein abundance was determined as 0.947 ± 0.049.
With CDKN1B (UniProt P46527), the NP40-soluble protein abundance turned out to be 0.916 ± 0.1.
On to CRTAP (UniProt O75718), for which the NP40-soluble protein abundance turned out to be 1.2 ± 0.052.
For the target PRIM2 (UniProt P49643), the NP40-soluble protein abundance amounted to 1.03 ± 0.047.
On the same count and under the same terms, the figure for UniProt O95639|O95639-2|O95639-3 is 1.73 ± 0.078.
Turning to ATF1 (UniProt P18846), the NP40-soluble protein abundance came to 0.917 ± 0.068.
Turning to SGPL1 (UniProt O95470), the NP40-soluble protein abundance stood at 1.06 ± 0.075.
Same read-out and setting: the figure for UniProt Q02078-2|Q02078-6 is 0.949 ± 0.048.
On the same count and under the same terms, in the case of TOP1 (UniProt P11387) it was 1.78 ± 0.074; in that of IGHMBP2 (UniProt P38935), 2.4 ± 0.14.
On the same count and under the same terms, in the case of CDK6 (UniProt Q00534) it was 0.974 ± 0.064.
For the target “UniProt P11388|P11388-2|P11388-3|P11388-4”, the NP40-soluble protein abundance is 2.03 ± 0.14.
Still for that read-out and setting: in the case of HSPA4L (UniProt O95757) it was 0.949 ± 0.019; in that of SOAT1 (UniProt P35610), 0.971 ± 0.041.
Still for that read-out and setting: in the case of HMGN1 (UniProt P05114) it was 1.95 ± 1.1; in that of UniProt Q01826|Q01826-2, 0.922 ± 0.011; in that of UniProt P67870|Q5SRQ6, 1.04 ± 0.017.
On the same count and under the same terms, in the case of TPMT (UniProt P51580) it was 0.979 ± 0.044.
As for C1QBP (UniProt Q07021), the NP40-soluble protein abundance was determined as 0.587 ± 0.2.
Consider CD53 (UniProt P19397), for which the NP40-soluble protein abundance came to 0.791 ± 0.093.
Turning to “UniProt P18583|P18583-5|P18583-7|P18583-9”, the NP40-soluble protein abundance amounted to 1.55 ± 0.13.
With AKR1A1 (UniProt P14550), the NP40-soluble protein abundance was determined as 0.944 ± 0.05.
On to JAK1 (UniProt P23458), for which the NP40-soluble protein abundance turned out to be 1.26 ± 0.041.
For the target CDKN2D (UniProt P55273), the NP40-soluble protein abundance came out at 0.872 ± 0.045.
Consider FBL (UniProt P22087), for which the NP40-soluble protein abundance came to 2.51 ± 0.15.
